# According to ChEMBL document CHEMBL4513216, “Probing the Open Global Health Chemical Diversity Library for Multistage-Active Starting Points for Next-Generation Antimalarials” (ACS Infect Dis, 2020):
# Hit rate of the full screen: of about 68,000 compounds, about 2,700 (4%) showed an effect of 50% or more. Shown is part of a subset that was picked to be rich in strong results.
# Tested on: Plasmodium berghei
# Assay: Screen against P. berghei liver stage (PbLuc), transformed with Luciferase, at 2uM
# Type: functional, HepG2
# Settings: tested at 2 uM
row,Structure (SMILES),INHIBITION [%]
1,O=C(c1cccc(F)c1)N1CCC2(CC1)CC(N1CCOCC1)C2,-21.77
2,c1csc(-c2nc(CN3CCOC(Cn4cncn4)C3)co2)c1 (stereo not drawn),71.48
3,Cc1ccc(CCNc2ncc(C)c(-c3ccnn3C)n2)s1,-33.54
4,CCc1cnc(N2C[C@@H]3C[C@H](C(=O)NC)[C@H](C2)O3)nc1,18.91
5,COCCN1CCOCC12CCN(c1cnccn1)CC2,10.71
6,Cc1ncsc1CNC(=O)N1CCN(Cc2ccccc2)C[C@H]1C,37.41
7,CCc1noc(CNc2ccc(C(=O)N3CCCC3)cc2C)n1,24.15
8,Cn1cc(C[C@H]2[C@@H](OCC3CC3)CCN2C(=O)c2ccc[nH]2)cn1,-1.33
9,COCCN1CCCC(CCCc2ccccn2)(C(N)=O)C1 (stereo not drawn),55.74
10,CCN1CCCC1CNCc1cc2cc(OC)ccc2[nH]c1=O (stereo not drawn),42.49
11,CCOc1ncccc1CNCc1c(C(C)C)nn(C)c1N(C)C,74.35
12,CC(=O)NCCc1ccc(S(=O)(=O)Nc2ccc(C)cc2F)s1,22.16
13,Cc1cnc(C)c(N2CC[C@H](N3CCOCC3)[C@H](CCCO)C2)n1,37.87
14,CC(C)n1nc2c(cc1=O)CN(c1ncnc3sccc13)CC2,-35.16
15,CC(C)N(CCCNC(=O)C1CCOCC1)S(C)(=O)=O,18.14
16,COc1cccc(CN2CCC(CO)(Cc3ccc(Cl)cc3)CC2)c1O,71.83
17,CC(C)[C@@H](CO)Nc1cc(-c2cn[nH]c2)ncn1,21.81
18,CCCN(CCC)C1(Cc2cc(-c3cccc(O)c3)on2)COC1,50.72
19,COc1cc(N2C[C@H]3CC[C@@H](C2)N(CC2CCC2)C3=O)ncn1,8.26
20,CN(C)C(c1ccccn1)C1CCC(CNC(=O)CC2CCCC2)CC1 (stereo not drawn),0.64
21,O=C(CCNC(=O)C1CCCC1)NCc1cccnc1-n1cncn1,-18.67
22,CCN(Cc1nc(COC)no1)C[C@]1(O)CCCN2CCCC[C@@H]21,21.67
23,CCN1CCCC1CNC(=O)c1cc(COc2cccc(F)c2)[nH]n1 (stereo not drawn),21.67
24,CC(NCc1ccccc1Br)c1ccc2[nH]c(=O)[nH]c2c1 (stereo not drawn),20.28
25,Cc1nnc(C(C)NCC2(c3ccc(F)cc3)CCCCC2)o1 (stereo not drawn),-55.34
26,CCCS(=O)(=O)N1CCC2(CCC(=O)N(CCc3ccccc3)C2)CC1,15.56

row,Structure (SMILES),INHIBITION [%]
1,CN1CC(=O)N(c2ccsc2)CC12CCN(C(=O)c1ccccc1)C2 (stereo not drawn),37.45
2,Cc1cc(C)cc(C(=O)N2CCCN(CC(N)=O)CC2)c1,16.13
3,CCc1ccc(S(=O)(=O)Nc2cn(C)cc(Br)c2=O)cc1,11.28
4,CN(C)C(=O)NCC(=O)N1CCCC2(CCC(=O)N(CC3CC3)C2)C1 (stereo not drawn),40.61
5,COc1ccc(CN2C[C@@H]3CN(Cc4cccnc4)CCO[C@@H]3C2)cc1,39.57
6,Cc1cc(C)n(Cc2cc(C(=O)N3CCCC3c3ccccn3)n[nH]2)n1 (stereo not drawn),-15.08
7,CN(CC(=O)NCC(=O)Nc1ccc(F)cc1)Cc1cccs1,69.13
8,c1nc(N2CCCC(Cn3cncn3)C2)c2ccsc2n1 (stereo not drawn),-1.74
9,Cc1noc(C)c1CN(C)Cn1c(=O)oc2ccccc21,-5.31
10,COCCN1C[C@H]2CCN(C(C)=O)CC[C@H]2S1(=O)=O,43.05
11,N#CCCN(CCC#N)C(=O)c1ccc(OCC2CC2)cc1,5.98
12,COCC(=O)N1CCn2c(CN3CCN(C)CC3)cnc2C1,-11.88
13,Cc1[nH]ccc1C(=O)N1CCC2(CC1)c1nc[nH]c1CCN2S(C)(=O)=O,0.31
14,CN(Cc1ccccc1)C1(C(=O)NC(CO)CO)Cc2ccccc2C1,31.35
15,CCCc1noc(CCC(=O)N2CCCC2c2ccncc2)n1 (stereo not drawn),-33.92
16,CC1CN(CC(=O)NC2CCOCC2)CCN1Cc1nccn1C (stereo not drawn),-0.99
17,CC(C)c1nc(CN(C)C2CCN(Cc3nnc(C4CC4)o3)C2)no1 (stereo not drawn),37.9
18,CCCn1cnc2c1CN(S(=O)(=O)c1ccc(F)cc1)[C@H](C(=O)OC)C2,46.32
19,CCc1nc(CN2CCOC(Cn3cncn3)C2)no1 (stereo not drawn),55.7
20,Cn1cnnc1CNC(=O)C1CCCN(Cc2ccccc2)C1 (stereo not drawn),6.33
21,NCCO[C@H]1C[C@@H](O)C12CCN(C1Cc3ccccc3C1)CC2,-17.86
22,CCC(C)NC(=O)CN1CCC2(CC1)OCCO2 (stereo not drawn),34.18
23,COc1ccc(CCCN2C(=O)O[C@@H]3CN(C4CCOCC4)C[C@@H]32)cc1,51.81
24,Cc1n[nH]c(=O)c2c(NC(=O)CN3CCC(O)CC3)oc(C)c12,5.72
25,CCn1cnnc1C1CCN(C(=O)Cc2ccc(OC)c(F)c2)CC1,77.01
26,Cc1nc(C(=O)N2CCCC(n3cncn3)C2)cs1 (stereo not drawn),-81.94

row,Structure (SMILES),INHIBITION [%]
1,CC(C(=O)NCCOc1cccc(Cl)c1)n1cncn1 (stereo not drawn),56.67
2,Cn1c(=O)ccn(CC(=O)Nc2cnccc2O)c1=O,16.37
3,CC(=O)N1CCC2(CC1)CCN(S(=O)(=O)c1ccccc1)C2,27.65
4,Cc1ccoc1C1=NNC(=CN2CCCC(Cn3cncn3)C2)O1 (stereo not drawn),3.9
5,CCCc1nccn1-c1ccc(C(O)CN2CCOCC2)cc1 (stereo not drawn),62
6,CC(C)NC(=O)c1nc(Cn2c(C(F)(F)F)nc3ccccc32)no1,37.53
7,Cc1nc(CN2CCC23CCN(C(=O)c2ccco2)CC3)cs1,30.15
8,CCOCC1CN(CC2CC2)Cc2nn(C)cc21 (stereo not drawn),4.99
9,CCCS(=O)(=O)NCC1OCCc2cn(CC3CCOCC3)nc21 (stereo not drawn),12.95
10,Cc1cccc(CN2CCc3nnc(CN4CCCC4=O)n3CC2)n1,-43.47
11,c1csc(COC[C@H]2CCC[C@]23CN(Cc2ccoc2)CCO3)n1,36.29
12,Cc1cc(C)n(CC2CCN(CC(O)COc3ccccc3)CC2)n1 (stereo not drawn),-1.96
13,CSCC(C)NS(=O)(=O)c1ccc(C)c(N(C)C)c1 (stereo not drawn),-1.57
14,CCCS(=O)(=O)NC(=O)c1ccc(Br)o1,56.8
15,Cc1cc(C)c2cc(CNC3CCCCC3)c3nn(C)c(=O)n3c2c1,14.26
16,CC1CCc2nc(O)c(C(=O)NCCN(C)C)cc2C1 (stereo not drawn),27.24
17,CCCN1CCC(CC(=O)N2CCC(C(O)c3nccn3C)CC2)CC1 (stereo not drawn),51.19
18,CCN1CC(CN(C)Cc2nc(-c3cccc(Cl)c3)oc2C)CC1=O (stereo not drawn),32.26
19,Cc1noc(CCNS(=O)(=O)N2CCCC2c2ccc(C)o2)n1 (stereo not drawn),20.34
20,Cc1cnc(N2C[C@@H]3[C@@H](C2)OCC(=O)N3CCN(C)C)nc1,30.58
21,CCN(CC)CCN1CC[C@H]2OCC[C@@]2(C(=O)N2CCOCC2)C1,41.38
22,Cc1nc(C)n(CC2CN(CCc3ccncc3)CCO2)n1 (stereo not drawn),70.27
23,Cc1n[nH]cc1C(=O)NCc1cccnc1N1CCc2ccccc2C1,18.63
24,COCc1cc(CC2(NC3CCCCC3)COC2)no1,-9.98
25,CN(C)c1ncccc1NC(=O)COCC1CC1,64.35
26,CC1(C)CC(n2cc3nc(N4CCCC4)[nH]cc-3c2=O)CC(C)(C)N1,6.2

row,Structure (SMILES),INHIBITION [%]
1,CCc1nc(NC2CCCN(C(=O)c3cccs3)C2)c2cnn(C)c2n1 (stereo not drawn),-33.35
2,Cc1cc(C)n(CC2CCCN2C(=O)c2c[nH]c3ncccc23)n1 (stereo not drawn),-1.56
3,Cc1ccc(C)c(CC(=O)NC2CCS(=O)(=O)CC2)c1,29.13
4,c1cc(CNCc2ccnc(N3CCOCC3)c2)c2c(c1)OCCO2,1.22
5,CC(C)c1noc(C(C)N2CCN(Cc3ccsc3)CC2)n1 (stereo not drawn),60.31
6,CN(C)Cc1cnc2n1CCN(C(=O)NCc1ccccc1)CC2,53.44
7,CN(Cc1ccco1)Cc1cnc2n1CCN(c1ccccn1)CC2,-18.6
8,O=C([C@@H]1CCO[C@@H]2CCN(CC3CC3)C[C@H]21)N1CCCCO1,57.07
9,CN(C)Cc1cnc(C2CCN(C(=O)c3ccccc3F)C2)[nH]1 (stereo not drawn),-17.01
10,Cc1noc2nc(C3CCN(Cc4ccccn4)CC3)cc(C(F)F)c12,-32.4
11,CC(=O)c1ccc(CNC(=O)c2cc(C#N)cn2C)nc1C,-2.44
12,Cc1nnc(C(C)N(C)Cc2c(C)nn(-c3ccccc3)c2C)o1 (stereo not drawn),52.08
13,O=C1CO[C@@H]2CN(C3CCOCC3)C[C@H]2N1Cc1cccc(F)c1,2.98
14,O=C(NCc1cnn2cccnc12)C1CC2(CCNCC2)CN1 (stereo not drawn),-1.33
15,O=C(O)c1cnc(N2CCC(c3nccn3CC3CC3)CC2)c(Cl)c1,60.39
16,COCCC(=O)NCCn1nc(C2CCNC2)c2cccnc21 (stereo not drawn),49.9
17,CCCc1nc(N2CCCC(C)C2)c2c(n1)c(C)nn2CC (stereo not drawn),15.58
18,O=C([C@H]1CC[C@@H]2[C@@H](CCN2Cc2nccs2)O1)N1CCCCO1,23.93
19,CCc1nn(C)c(CC)c1CNC(=O)Nc1cccc2c1CCN2C,-1.56
20,Cc1cc(C(=O)N2CCc3nc(N4CCCC4)nc(C)c3CC2)c(C)o1,22.96
21,CC(C)C(=O)N1CCCC(Cc2ncccn2)C1 (stereo not drawn),-24.73
22,FC(F)(F)c1nc(NC2CCCCC2)c2ccccc2n1,52.43
23,Cc1cccc(CN2CC[C@@H]3[C@@H]2CCN3C(=O)c2cnoc2C)n1,-15.6
24,COC(C)C(=O)NS(=O)(=O)c1ccc(F)c(C(F)(F)F)c1 (stereo not drawn),35.7
25,CCNc1ncc(CN2C[C@H](C3CC3)[C@@H](N)C2)cn1,-35.18
